A selection: hits, their analogues and other compounds. The true share with any hit is near 3.7%.
Mtb bLac sens – beta-lactam sensitization of Mtb H37Rv. M. tuberculosis H37Rv growth with meropenem, percent inhibition. inhibition, % at 25 µM. actives 0.27% (n = 330,000). AID 434955; call rule not given here;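 also: growth measured after seven days incubation then overnight dye step; 0% = bacteria only wells and 100% = bacteria with antibiotic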
FadD28 FP inh – blocks FadD28 binding to the bisubstrate probe. fluorescence polarization. inhibition, % at 12.5 µM. actives 0.22% (n = 360,000); in the data active = inhibition above about 8.5%, passing the limit was not always enough; inconclusive = no clear call, values can overlap the other calls
UGM FP inh – inhibitors of M. tuberculosis UDP-galactopyranose mutase; P9WIQ1; purified UGM, fluorescence polarization probe displacement; inhibition, % at 10 µM; AID 504406; actives 0.06% (n = 320,000); in the data active = inhibition above about 10%, passing the limit was not always enough; inconclusive = no clear call, values can overlap the other calls
GDH-TPI counter-1 – inhibits GDH-TPI coupling enzymes, artifact for Mtb FBA screen | GDH-TPI coupled enzyme counterscreen, NADH absorbance | actives 1.2% (n = 360,000) | inhibition, % at 4.8 µM; in the data active = inhibition above about 30%;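 also: 0% = DMSO wells and 100% = wells lacking the enzyme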
Rv3671c inh – inhibits the M. tuberculosis serine protease Rv3671c; P9WHR9; inhibition, % at 5.96 µM; actives 0.048% (n = 320,000); AID 2606; in the data active = inhibition above about 38%;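 also: extracellular domain of Rv3671c used as enzyme; 0% = enzyme with DMSO and 100% = no enzyme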
Target sequence (P9WHR9 whole entry, looked up, the tested form may be a part): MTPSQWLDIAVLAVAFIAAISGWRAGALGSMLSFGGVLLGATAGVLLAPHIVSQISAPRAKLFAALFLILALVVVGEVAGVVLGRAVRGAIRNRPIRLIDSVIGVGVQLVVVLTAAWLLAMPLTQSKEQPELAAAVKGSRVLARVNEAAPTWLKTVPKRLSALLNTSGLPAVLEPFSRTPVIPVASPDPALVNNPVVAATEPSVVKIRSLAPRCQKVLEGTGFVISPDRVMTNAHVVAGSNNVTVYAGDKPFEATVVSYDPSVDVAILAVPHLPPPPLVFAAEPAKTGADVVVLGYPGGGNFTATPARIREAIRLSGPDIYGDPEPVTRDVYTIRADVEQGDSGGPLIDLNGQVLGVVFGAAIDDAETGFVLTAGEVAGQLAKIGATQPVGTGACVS
Mtb FBA inh – inhibits M. tuberculosis FBA enzyme. P9WQA3. purified M. tuberculosis FBA, fluorescence read-out. inhibition, % at 1 µM. actives 2.3% (n = 360,000);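 also: 0% = vehicle and 100% = reference inhibitor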
Mtb FBA confirm – Mtb FBA inhibition, confirmed. shares compounds with Mtb FBA inh. purified M. tuberculosis FBA, fluorescence read-out. inhibition, % at 1 µM. actives 78% (n = 5,600). AID 651616;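 also: 0% = vehicle wells and 100% = reference inhibitor wells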
GDH-TPI counter-2 – GDH-TPI inhibition counter-screen for FBA inhibitors; actives 81% (n = 5,600); inhibition, % at 1 µM; GDH-TPI coupled enzyme counterscreen, fluorescence; shares compounds with Mtb FBA inh; in the data active = inhibition above about 10%
GDH-TPI dose – inhibits GDH-TPI coupling enzymes in dose response; shares compounds with Mtb FBA inh; GDH-TPI coupled enzyme assay, fluorescence, artifact counterscreen; IC50, µM; actives 79% (n = 170); AID 652145; call rule not given here
* hit, by the source's call; u = inconclusive; x = no result given; + = active, no number. Rule as the data show it, unless noted: active = inhibition above about 27%; inactive = the rest.

SMILES | Mtb bLac sens | FadD28 FP inh | UGM FP inh | GDH-TPI counter-1 | Rv3671c inh | Mtb FBA inh | Mtb FBA confirm | GDH-TPI counter-2 | others
CCOC(=O)c1sc2nc(C)cc(C)c2c1N | 7 | -2 | 1 | 23 | 5 | 36* | 65* | 56*
CC1CC(C)CN(C(=O)c2cc3c(=O)n4ccccc4nc3s2)C1 (stereo unspecified) | 7 | x | -2 | 8 | 9 | 53* | + | +
Cc1nn(-c2ccccc2)nc1C(=O)OCC(=O)N1CCC(C)CC1 | 79 | 0 | 0 | -1 | -5 | 28* | 94* | 77*
CC1(C(=O)Nc2ccc3c(c2)OCCO3)CCN1C(=O)c1cccc(F)c1 (stereo unspecified) | x | -3 | x | 0 | x | 1 | x | x
CC1(C)CC(=O)C(C=Nc2ccncc2)=C(O)C1 | 7 | -1 | 3 | -6 | -2 | -2 | x | x
COc1ccc2c(c1)cc(C(=O)N[C@@H](CCSC)C(=O)N1CCC(C(=O)O)CC1)n2C | -5 | -4 | -1 | -7 | -3 | 64* | 0 | -1
COC(=O)c1sccc1S(=O)(=O)N1CCCC(N(C)CCc2ccccn2)C1 (stereo unspecified) | 1 | -3 | 3 | 2 | -2 | -2 | x | x
Cc1oc(-c2cccs2)nc1CSCC(=O)NC1CC1 | -1 | -1 | -1 | -6 | 7 | 35* | -2 | -6
CCCCCCCCOC(=O)c1cc([N+](=O)[O-])c(Sc2ncnc3nc[nH]c23)c([N+](=O)[O-])c1 | x | 1 | x | 12 | x | 3 | x | x
Nc1ccccc1C(=O)NCc1ccc(F)cc1 | -4 | -3 | 1 | 10 | 7 | 77* | x | +
CC(=O)Nc1ccc(C(=O)N2CCCC(c3cc(C(=O)Nc4ccccc4Cl)no3)C2)cc1 (stereo unspecified) | x | -3 | x | 3 | x | -2 | x | x
Cc1cc(C)c2c(N)c(C(=O)Nc3nccs3)sc2n1 | -13 | 0 | -2 | 13 | 1 | 105* | 151* | 110*
CCc1nc(SCC(=O)Nc2cc(C)ccc2OC)c2c(C)c(C)sc2n1 | 0 | 2 | -4 | 1 | 7 | 3 | x | x
C=CCn1c(SCC(=O)NC2CCS(=O)(=O)C2)nnc1-c1cc2c(s1)CCC(CC)C2 (stereo unspecified) | -6 | -2 | 3 | 1 | -12 | 3 | x | x
COC1=Nc2ccccc2N2CCN=C12 | x | -1 | x | x | x | 66* | 12 | 7 | GDH-TPI dose=3.5*
CN1CCSc2ccc(C(=O)Nc3cc(F)ccc3F)cc21 | 34 | -3 | 0 | 17 | -2 | 14 | x | x
Cc1cc2nc(/C=C/c3nc4cc(C)c(C)cc4[nH]3)[nH]c2cc1C | 4 | -2 | 0 | 8 | 9 | 37* | 150* | 85*
CCOC(=O)CN(c1ccccn1)S(=O)(=O)c1ccc(OC)cc1 | -10 | 0 | 6 | 13 | -3 | 46* | 138* | 100*
CC1CCN(S(=O)(=O)c2ccc(C(=O)N3CCCC(C(F)(F)F)C3)cc2)CC1 (stereo unspecified) | -1 | 0 | 0 | 6 | 7 | 0 | x | x
CC1(C)CC(=O)C2=C(C1)N(CCN1CCOCC1)C1=C(C(=O)CC(C)(C)C1)C2c1ccc(Cl)cc1 | -6 | -1 | 0 | 10 | 12 | 36* | 15 | 4 | GDH-TPI dose=4.6*
N#Cc1cc2ccccc2nc1N | -8 | -2 | -2 | 26 | 10 | 75* | 65* | 48*
CCCCS(=O)(=O)Nc1ccc2cn[nH]c2c1 | 1 | -5 | 0 | -7 | -5 | -2 | x | x
Cn1c(N)c(S(=O)(=O)N2CCCC2)c(=O)n(C)c1=O | 3 | -1 | -1 | -3 | 3 | -2 | x | x
c1ccc2[nH]c(-c3ccnc4ccccc34)nc2c1 | 1 | -4 | -2 | 25 | 0 | 45* | 119* | 87*
COc1ccc(S(N)(=O)=O)cc1C(=O)NNC(=O)c1cccc(S(=O)(=O)N2CCOCC2)c1 | x | -13 | x | 13 | x | -1 | x | x
SMILES | Mtb bLac sens | FadD28 FP inh | UGM FP inh | GDH-TPI counter-1 | Rv3671c inh | Mtb FBA inh | Mtb FBA confirm | GDH-TPI counter-2 | others
Cc1ccc(NC(=O)COC(=O)c2ccc(NC(=O)CC#N)cc2)cc1S(=O)(=O)N1CCOCC1 | 6 | -1 | -3 | 10 | -41 | -1 | x | x
COc1cccc2c(=O)c(C(=O)NCCc3ccccc3)c[nH]c12 | x | -3 | x | 10 | x | 48* | 63* | 45*
Cc1cccn2c(=O)c3cc(C(=O)NCc4ccc(F)cc4)c(=N)n(CCCN4CCOCC4)c3nc12 | x | -1 | x | 9 | x | 80* | 81* | 82*
C=CCNc1nc(Nc2ccc(-c3nc4ccccc4o3)cc2)nc(N2CCOCC2)n1 | 7 | -1 | 0 | 35* | -57 | 97* | 19 | -4 | GDH-TPI dose=0.49*
O=C(Nc1ccc(-c2nnc(-c3ccco3)o2)cc1)C(c1ccccc1)c1ccccc1 | -11 | -2 | 0 | 19 | -5 | 7 | x | x
COC(=O)C1C2CCCCC1C(=O)O2 (stereo unspecified) | x | 0 | x | 8 | x | 1 | x | x
C=C(C)CN(CC)C(=O)CN1C(=O)NC2(CCCc3ccccc32)C1=O (stereo unspecified) | -2 | -1 | 1 | -3 | 0 | 63* | 101* | 85*
CCNC(=O)C1(C)CCN(C(=O)c2cccs2)C1 (stereo unspecified) | x | -4 | x | -7 | x | -2 | x | x
Cc1noc(C)c1-c1ccc(C(=O)NCc2ccc(Cl)cc2)c2occc12 | x | -8 | x | -3 | x | -2 | x | x
COc1cc(/C=N/NC(=O)CSCc2ccc([N+](=O)[O-])cc2)cc(OC)c1OC | u | -5 | -2 | -3 | -7 | -9 | x | x
Cc1csc2ncc(C(=O)NCc3ccccn3)c(=O)n12 | 1 | 0 | 0 | 36* | -3 | 65* | 175* | 147*
CCOC(=O)c1c(N)n(Cc2ccco2)c2nc3ccccc3nc12 | -9 | -3 | 2 | 15 | -4 | 77* | 198* | 172*
Nc1nc(N)c2cc(Sc3cccc(C(F)(F)F)c3)ccc2n1 | x | -15 | x | 7 | x | 52* | + | 177*
Cc1ccccc1-c1cnc(C(O)c2cccc(C)c2C)[nH]1 (stereo unspecified) | x | -4 | x | 2 | x | -1 | x | x
O=C(Nc1cccnc1)C1Cc2c(-c3ccc4c(c3)OCO4)ccnc2O1 (stereo unspecified) | x | 1 | x | 2 | x | 54* | + | 162*
CNc1cc(-c2cnn(CC(C)C)c2)ncn1 | x | 1 | x | 3 | x | 8 | x | x
N#Cc1ccccc1S(=O)(=O)N1CCN(C(=O)C2COc3ccccc3O2)CC1 (stereo unspecified) | -2 | 1 | -1 | 4 | -3 | 1 | x | x

Bioassay records deposited in PubChem by several laboratories.
